PubChem BioAssay (EPA / NIEHS)
The source made the active and inactive calls. The calls were made as follows: active = hit-call score of the fitted dose curve at least 0.9, where 1 is the maximum; inactive = score below 0.9.

Experiments:
Conditions in all cases: mRNA level, 48 h; actives raise or lower the signal
[1] = read-out: adenosine kinase (ADK) gene, ADK (gene 132); experiment: LTEA_HepaRG_ADK: Life Technologies and Expression Analysis (LTEA) Assay for adenosine kinase (ADK) gene using HepaRG (AID 2283471)
How it was run: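 Read-out is ADK transcript level measured by qRT-PCR and normalised to three housekeeping genes. Cells are human HepaRG, dosed for 48 h at up to 100 uM in 0.5% DMSO. Gain or loss of signal is fitted against DMSO controls.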

[2] = read-out: Alpha-fetoprotein (AFP) gene, AFP (gene 174); experiment: LTEA_HepaRG_AFP: Life Technologies and Expression Analysis (LTEA) Assay for Alpha-fetoprotein (AFP) gene using HepaRG (AID 2283472)
How it was run: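 qRT-PCR (Fluidigm TaqMan) readout of AFP transcript, normalized to three housekeeping genes, fitted bidirectionally against 0.5% DMSO baseline. HepaRG cells received chemicals for 48 h in serum-free induction medium, top concentration 100 uM, half-log steps.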

BCL2L11 (gene 10018) = experiment: LTEA_HepaRG_BCL2L11: Life Technologies and Expression Analysis (LTEA) Assay for Bcl-2 (BCL2L11) gene using HepaRG (AID 2283473)
How it was run: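 Differentiated human HepaRG cells in serum-free induction medium were exposed in duplicate for 48 h to eight concentrations (top 100 uM, half-log steps, 0.5% DMSO). BCL2L11 mRNA was quantified by TaqMan qRT-PCR, normalized to ACTB/GAPDH/POLR2A, bidirectional fit versus DMSO.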

[3] = read-out: Apolipoprotein A-V (APOA5) gene, APOA5 (gene 116519); experiment: LTEA_HepaRG_APOA5: Life Technologies and Expression Analysis (LTEA) Assay for Apolipoprotein A-V (APOA5) gene using HepaRG (AID 2283474)
How it was run: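 Differentiated human HepaRG cells were exposed in duplicate for 48 h to eight half-log concentrations from 100 uM in 0.5% DMSO. APOA5 mRNA was quantified by TaqMan qRT-PCR, normalized to ACTB, GAPDH and POLR2A, and fitted bidirectionally against DMSO.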

[4] = read-out: Bcl-2 (BID) gene, BID (gene 637); experiment: LTEA_HepaRG_BID: Life Technologies and Expression Analysis (LTEA) Assay for Bcl-2 (BID) gene using HepaRG (AID 2283476)
How it was run: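 HepaRG, 48 h exposure, 8-pt half-log series, top 100 uM, 0.5% DMSO vehicle, duplicates. Readout: BID mRNA by TaqMan qRT-PCR; housekeeping-normalized; bidirectional curve fit vs DMSO baseline.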

Caspase-3 (Homo sapiens) = Caspase-3 (Homo sapiens) (UniProt P42574); experiment: LTEA_HepaRG_CASP3: Life Technologies and Expression Analysis (LTEA) Assay for cysteine-aspartic acid protease (CASP3) using HepaRG (AID 2283477)
How it was run: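 Differentiated human HepaRG cells in serum-free induction medium were exposed 48 h to 8-point half-log concentrations from 100 uM (0.5% DMSO vehicle). CASP3 mRNA was measured by qRT-PCR, normalised to ACTB, GAPDH and POLR2A, with bidirectional fitting against DMSO.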

[5] = read-out: Cytochrome P450 (CYP24A1), CYP24A1 (gene 1591); experiment: LTEA_HepaRG_CYP24A1: Life Technologies and Expression Analysis (LTEA) Assay for Cytochrome P450 (CYP24A1) using HepaRG (AID 2283478)
How it was run: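 Differentiated HepaRG cells, pre-cultured 48 h, were exposed in duplicate for 48 h in serum-free induction medium to 8 half-log concentrations (top 100 uM, 0.5% DMSO). CYP24A1 mRNA was quantified by TaqMan qRT-PCR, normalized to ACTB/GAPDH/POLR2A, fitted bidirectionally versus DMSO.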

[6] = read-out: Cytochrome P450 (CYP1A2), CYP1A2 (gene 1544); experiment: LTEA_HepaRG_CYP1A2: Life Technologies and Expression Analysis (LTEA) Assay for Cytochrome P450 (CYP1A2) using HepaRG (AID 2283479)
How it was run: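 Differentiated human HepaRG cells in serum-free induction medium were exposed in duplicate for 48 h to 8-point half-log concentrations up to 100 uM in 0.5% DMSO. CYP1A2 mRNA measured by qRT-PCR, normalized to ACTB, GAPDH, POLR2A; bidirectional fit vs DMSO.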

[7] = read-out: cysteine-aspartic acid protease (CASP8), CASP8 (gene 841); experiment: LTEA_HepaRG_CASP8: Life Technologies and Expression Analysis (LTEA) Assay for cysteine-aspartic acid protease (CASP8) using HepaRG (AID 2283480)
How it was run: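 CASP8 transcript measured by TaqMan qRT-PCR with ACTB/GAPDH/POLR2A normalization, after 48 h chemical exposure of HepaRG cells in serum-free induction medium. Eight concentrations, top 100 uM, half-log steps, 0.5% DMSO vehicle; fits in both directions versus DMSO.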

[8] = read-out: Cytochrome P450 (CYP2B6), CYP2B6 (gene 1555); experiment: LTEA_HepaRG_CYP2B6: Life Technologies and Expression Analysis (LTEA) Assay for Cytochrome P450 (CYP2B6) using HepaRG (AID 2283481)
How it was run: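 Differentiated HepaRG cells, serum-free induction medium, exposed 48 h in duplicate to 8-point half-log concentrations from 100 uM in 0.5% DMSO. CYP2B6 mRNA by qRT-PCR, normalized to ACTB, GAPDH, POLR2A; bidirectional fit versus DMSO.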

[9] = read-out: Cytochrome P450 2C19 (Homo sapiens) (UniProt P33261); experiment: LTEA_HepaRG_CYP2C19: Life Technologies and Expression Analysis (LTEA) Assay for CYP2C19 using HepaRG (AID 2283482)
How it was run: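 Differentiated human HepaRG cells were exposed for 48 h in serum-free induction medium to 8 concentrations (top 100 uM, half-log steps, 0.5% DMSO). CYP2C19 mRNA was measured by qRT-PCR, normalized to ACTB/GAPDH/POLR2A, and fitted bidirectionally against DMSO.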

CYP2C8 (gene 1558) = experiment: LTEA_HepaRG_CYP2C8: Life Technologies and Expression Analysis (LTEA) Assay for CYP2C8 using HepaRG (AID 2283483)
How it was run: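 CYP2C8 expression measured by TaqMan qRT-PCR and normalized to three housekeeping genes. HepaRG cultures were treated for 48 h with an eight-point half-log series topping at 100 uM, vehicle 0.5% DMSO, duplicates; fitted both directions against DMSO.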

CYP2C9 (gene 1559) = experiment: LTEA_HepaRG_CYP2C9: Life Technologies and Expression Analysis (LTEA) Assay for CYP2C9 using HepaRG (AID 2283484)
How it was run: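 CYP2C9 transcript level, quantified by TaqMan qRT-PCR against three housekeeping genes, was fitted bidirectionally relative to 0.5% DMSO. HepaRG cultures were treated 48 h, in duplicate, at eight half-log concentrations topping at 100 uM.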

CYP2E1 (gene 1571) = experiment: LTEA_HepaRG_CYP2E1: Life Technologies and Expression Analysis (LTEA) Assay for CYP2E1 using HepaRG (AID 2283485)
How it was run: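 CYP2E1 transcript was measured by TaqMan qRT-PCR in human HepaRG cultures after 48 h chemical exposure (top 100 uM, half-log steps, 0.5% DMSO vehicle). Housekeeping-gene normalization; gain or loss fitted relative to DMSO baseline.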

CYP4A11 (gene 1579) = experiment: LTEA_HepaRG_CYP4A11: Life Technologies and Expression Analysis (LTEA) Assay for CYP4A11 using HepaRG (AID 2283486)
How it was run: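 Differentiated HepaRG cells, serum-free induction medium, exposed 48 h in duplicate to 8-point half-log series from 100 uM in 0.5% DMSO. CYP4A11 mRNA measured by qRT-PCR, normalized to ACTB, GAPDH, POLR2A; bidirectional fit versus DMSO.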

[10] = read-out: Cytochrome P450 3A4 (Homo sapiens) (UniProt P08684); experiment: LTEA_HepaRG_CYP3A4: Life Technologies and Expression Analysis (LTEA) Assay for CYP3A4 using HepaRG (AID 2283487)
How it was run: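 HepaRG, 48 h exposure, 8-pt CRC from 100 uM (half-log), 0.5% DMSO, duplicates; serum-free induction medium. Readout: CYP3A4 mRNA, qRT-PCR, ACTB/GAPDH/POLR2A normalization. Bidirectional fit vs DMSO.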

[11] = read-out: DNA damage-inducible transcript 3 (DDIT3), DDIT3 (gene 1649); experiment: LTEA_HepaRG_DDIT3: Life Technologies and Expression Analysis (LTEA) Assay for DNA damage-inducible transcript 3 (DDIT3) using HepaRG (AID 2283488)
How it was run: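 qRT-PCR readout (Fluidigm TaqMan), housekeeping-normalized to ACTB, GAPDH, POLR2A. HepaRG cells, 48 h exposure, 8-point half-log series from 100 uM in 0.5% DMSO, duplicates. Gain or loss of signal fitted against DMSO baseline.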

[12] = read-out: Pro-epidermal growth factor (Homo sapiens) (UniProt P01133); experiment: LTEA_HepaRG_EGF: Life Technologies and Expression Analysis (LTEA) Assay for Epidermal growth factor (EGF) using HepaRG (AID 2283489)
How it was run: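 Differentiated human HepaRG cells, plated 48 h then switched to serum-free induction medium, were exposed for 48 h to test chemicals (8-point half-log series, top 100 uM, 0.5% DMSO). EGF mRNA was quantified by qRT-PCR, normalized to ACTB, GAPDH, POLR2A.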

[13] = read-out: Early growth response protein 1 (EGR1) transcription factor, EGR1 (gene 1958); experiment: LTEA_HepaRG_EGR1: Life Technologies and Expression Analysis (LTEA) Assay for Early growth response protein 1 (EGR1) transcription factor using HepaRG (AID 2283490)
How it was run: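 EGR1 transcript levels quantified by qRT-PCR (Fluidigm arrays) against three housekeeping genes after 48 h chemical exposure of HepaRG cells. Eight-point half-log series topping at 100 uM, 0.5% DMSO vehicle, analyzed for gain or loss.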

[14] = read-out: Apoptosis regulator Bcl-2 (Homo sapiens) (UniProt P10415); experiment: LTEA_HepaRG_BCL2: Life Technologies and Expression Analysis (LTEA) Assay for Bcl-2 gene using HepaRG (AID 2283475)
How it was run: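 qRT-PCR read-out (Fluidigm TaqMan) of BCL2 transcript, normalised to three housekeeping genes, after 48 h chemical exposure of HepaRG cells; 8-point half-log series, top 100 uM, 0.5% DMSO vehicle. Gain or loss of signal fitted relative to DMSO baseline.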

Sequence of Cytochrome P450 3A4 (Homo sapiens) (P08684 whole entry, looked up): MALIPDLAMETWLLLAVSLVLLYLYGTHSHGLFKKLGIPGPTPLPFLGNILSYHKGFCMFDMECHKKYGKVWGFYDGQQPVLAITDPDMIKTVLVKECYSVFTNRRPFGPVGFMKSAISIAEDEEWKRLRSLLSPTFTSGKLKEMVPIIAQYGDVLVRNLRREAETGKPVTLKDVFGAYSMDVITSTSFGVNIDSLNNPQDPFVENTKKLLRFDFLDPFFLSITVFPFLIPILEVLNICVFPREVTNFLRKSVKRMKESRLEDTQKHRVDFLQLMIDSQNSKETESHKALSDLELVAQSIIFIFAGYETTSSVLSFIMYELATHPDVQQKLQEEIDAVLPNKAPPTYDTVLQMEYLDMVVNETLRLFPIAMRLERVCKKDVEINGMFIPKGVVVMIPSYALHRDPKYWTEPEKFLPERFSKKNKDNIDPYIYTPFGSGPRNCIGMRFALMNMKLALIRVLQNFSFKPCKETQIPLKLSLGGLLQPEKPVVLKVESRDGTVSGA
Sequence of Caspase-3 (Homo sapiens) (P42574 whole entry, looked up): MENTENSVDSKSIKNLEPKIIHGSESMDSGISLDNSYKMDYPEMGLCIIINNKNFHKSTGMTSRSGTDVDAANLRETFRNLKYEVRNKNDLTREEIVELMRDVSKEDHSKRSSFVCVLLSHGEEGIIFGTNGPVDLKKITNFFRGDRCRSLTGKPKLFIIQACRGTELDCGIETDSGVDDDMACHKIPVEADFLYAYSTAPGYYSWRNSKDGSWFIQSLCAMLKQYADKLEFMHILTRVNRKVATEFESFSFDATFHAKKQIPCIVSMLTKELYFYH
Sequence of Cytochrome P450 2C19 (Homo sapiens) (P33261 whole entry, looked up): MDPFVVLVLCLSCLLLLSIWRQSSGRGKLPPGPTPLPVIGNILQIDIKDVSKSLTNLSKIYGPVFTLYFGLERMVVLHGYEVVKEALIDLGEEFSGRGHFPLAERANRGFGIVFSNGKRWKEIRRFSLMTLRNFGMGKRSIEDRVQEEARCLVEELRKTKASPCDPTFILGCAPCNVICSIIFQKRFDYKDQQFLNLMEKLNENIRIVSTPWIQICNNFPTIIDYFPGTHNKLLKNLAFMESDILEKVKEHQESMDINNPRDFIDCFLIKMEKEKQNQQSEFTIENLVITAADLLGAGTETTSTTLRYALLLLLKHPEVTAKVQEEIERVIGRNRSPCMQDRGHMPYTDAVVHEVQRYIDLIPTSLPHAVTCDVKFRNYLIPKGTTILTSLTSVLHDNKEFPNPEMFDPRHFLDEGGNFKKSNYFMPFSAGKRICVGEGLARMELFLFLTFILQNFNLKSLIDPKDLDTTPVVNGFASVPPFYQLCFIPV
Sequence of Apoptosis regulator Bcl-2 (Homo sapiens) (P10415 whole entry, looked up): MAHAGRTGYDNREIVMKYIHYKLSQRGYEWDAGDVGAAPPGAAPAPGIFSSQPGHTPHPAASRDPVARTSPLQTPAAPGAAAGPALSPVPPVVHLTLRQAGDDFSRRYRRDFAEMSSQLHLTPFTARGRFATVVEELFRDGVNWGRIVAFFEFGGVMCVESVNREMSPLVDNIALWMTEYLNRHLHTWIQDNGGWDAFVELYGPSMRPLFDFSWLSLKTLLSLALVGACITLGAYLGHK

Question: `CC(COCC(C)OC(=O)c1ccccc1)OC(=O)c1ccccc1` (configuration not stated) was tested. Which outcome [1] did it give?
Answer: inactive

Question: And the outcome [2]?
Answer: inactive

Question: And the outcome (BCL2L11 (gene 10018))?
Answer: inactive

Question: What about the outcome [3] of the same compound?
Answer: inactive

Question: And the outcome [4]?
Answer: inactive

Question: What about the outcome (Caspase-3 (Homo sapiens)) of the same compound?
Answer: inactive

Question: What about the outcome [5] of the same compound?
Answer: inactive

Question: And the outcome [6]?
Answer: inactive

Question: And the outcome [7]?
Answer: inactive

Question: And the outcome [8]?
Answer: inactive

Question: What about the outcome [9] of the same compound?
Answer: inactive

Question: And the outcome (CYP2C8 (gene 1558))?
Answer: inactive

Question: What about the outcome (CYP2C9 (gene 1559)) of the same compound?
Answer: inactive

Question: And the outcome (CYP2E1 (gene 1571))?
Answer: inactive

Question: What about the outcome (CYP4A11 (gene 1579)) of the same compound?
Answer: inactive

Question: And the outcome [10]?
Answer: inactive

Question: What about the outcome [11] of the same compound?
Answer: inactive

Question: And the outcome [12]?
Answer: inactive

Question: What about the outcome [13] of the same compound?
Answer: inactive

Question: For `CCCCCCCCCCCCCCOS(=O)(=O)O`, which AC50 [2] is on record?
Answer: 50 µM (active)

Question: What about the outcome (BCL2L11 (gene 10018)) of the same compound?
Answer: inactive

Question: And the outcome [3]?
Answer: inactive

Question: And the outcome [14]?
Answer: inactive

Question: And the outcome [4]?
Answer: inactive

Question: What about the outcome (Caspase-3 (Homo sapiens)) of the same compound?
Answer: inactive

Question: And the outcome [5]?
Answer: inactive

Question: What about the outcome [6] of the same compound?
Answer: inactive

Question: What about the outcome [7] of the same compound?
Answer: inactive

Question: What about the AC50 [8] of the same compound?
Answer: 85.6 µM (active)

Question: And the outcome [9]?
Answer: inactive

Question: What about the AC50 (CYP2C8 (gene 1558)) of the same compound?
Answer: 12.6 µM (active)

Question: And the AC50 (CYP2C9 (gene 1559))?
Answer: 64.4 µM (active)

Question: What about the AC50 (CYP2E1 (gene 1571)) of the same compound?
Answer: 42.3 µM (active)

Question: What about the AC50 (CYP4A11 (gene 1579)) of the same compound?
Answer: 4.9 µM (active)

Question: What about the outcome [10] of the same compound?
Answer: inactive

Question: What about the outcome [11] of the same compound?
Answer: inactive

Question: And the outcome [12]?
Answer: inactive

Question: And the outcome [13]?
Answer: inactive

Question: What does the source list for `Cc1cc(SC2=C(O)C[C@@](CCc3ccc(N)cc3)(C(C)C)OC2=O)c(C(C)(C)C)cc1CO`?
Answer: outcome [1]: inactive; outcome [2]: inactive; outcome (BCL2L11 (gene 10018)): inactive; outcome [3]: inactive; outcome [4]: inactive; outcome (Caspase-3 (Homo sapiens)): inactive; outcome [5]: inactive; AC50 [6]: 0.572 µM (active); outcome [7]: inactive; AC50 [8]: 2.89 µM (active); AC50 [9]: 0.972 µM (active); AC50 (CYP2C8 (gene 1558)): 3.03 µM (active); outcome (CYP2C9 (gene 1559)): inactive; AC50 (CYP2E1 (gene 1571)): 7.16 µM (active); AC50 (CYP4A11 (gene 1579)): 2.25 µM (active); AC50 [10]: 0.344 µM (active); outcome [11]: inactive; AC50 [12]: 6.35 µM (active); outcome [13]: inactive
